Target: T1, Slp1-FL (Drosophila melanogaster, UniProt P32030)
T1 sequence: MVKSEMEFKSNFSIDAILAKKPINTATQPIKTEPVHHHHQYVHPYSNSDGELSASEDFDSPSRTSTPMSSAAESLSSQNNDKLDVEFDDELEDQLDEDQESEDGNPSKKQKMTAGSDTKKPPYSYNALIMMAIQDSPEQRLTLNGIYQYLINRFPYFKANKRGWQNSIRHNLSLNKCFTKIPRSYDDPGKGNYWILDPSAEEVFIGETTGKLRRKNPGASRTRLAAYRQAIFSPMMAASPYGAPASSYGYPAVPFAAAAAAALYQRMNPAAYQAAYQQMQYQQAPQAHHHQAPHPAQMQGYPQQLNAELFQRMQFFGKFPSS
Assay: FP; 33 mM phosphate pH 7.0, 90 mM NaCl, 0.01% Tween 20, 0.1 mM DTT, 0.5% agarose; room temperature
Conditions: tags: N-GST (pGEX-6P-1, kept); dsDNA, one strand shown

Sequence | binding signal
ACGTGTTTACACTAA | 10.7 Kd / Kd of best base at the position
ACGTGTTTACACTGA | 1.18 Kd / Kd of best base at the position
ACGTGTTTACAATTA | 2.79 Kd / Kd of best base at the position
ACGTGTTTACCCTTA | 2.19 Kd / Kd of best base at the position

Target: T2, Gt (Drosophila melanogaster, UniProt P39572 369-448)
T2 sequence: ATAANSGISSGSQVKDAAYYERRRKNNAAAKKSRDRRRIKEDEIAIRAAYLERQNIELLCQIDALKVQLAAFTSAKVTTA
Assay: as above
Conditions: tags: N-GST (pGEX-6P-1, kept); chain copies: 2; dsDNA, one strand shown

Sequence | binding signal | Kd
ATTACGTGACC | 18.9 Kd / Kd of best base at the position | –
ATTACGCAACC | 4.03 Kd / Kd of best base at the position | –
ATTACGTATCC | 549 Kd / Kd of best base at the position | –
ATTACGTACCC | 1620 Kd / Kd of best base at the position | –
ATTACGAAACC | 316 Kd / Kd of best base at the position | –
ATTACGGAACC | 460 Kd / Kd of best base at the position | –
ATTACTTAACC | 567 Kd / Kd of best base at the position | –
ATTAAGTAACC | 133 Kd / Kd of best base at the position | –
ATTCCGTAACC | 1830 Kd / Kd of best base at the position | –
ATAACGTAACC | 174 Kd / Kd of best base at the position | –
ACTACGTAACC | 121 Kd / Kd of best base at the position | –
ATTACGTAACG | 3.4 Kd / Kd of best base at the position | –
ATTTCGTAACC | 177 Kd / Kd of best base at the position | –
ATTACGTAACC | – | ~900 pM
ATTACGTAAAC | 10.5 Kd / Kd of best base at the position | –
ATTACATAACC | 3.03 Kd / Kd of best base at the position | –
ATTATGTAACC | 3.81 Kd / Kd of best base at the position | –

Sequence | binding signal | Kd
CTTACGTAACC | 2.33 Kd / Kd of best base at the position | –
GTTACGTAACC | 1.09 Kd / Kd of best base at the position | –
ATTACGTCACC | 5.02 Kd / Kd of best base at the position | –
AGTACGTAACC | 155 Kd / Kd of best base at the position | –
ATTACGTAAGC | 3.37 Kd / Kd of best base at the position | –
ATTAGGTAACC | 56.6 Kd / Kd of best base at the position | –
ATGACGTAACC | 3.59 Kd / Kd of best base at the position | –
ATTACGTAACT | 4.28 Kd / Kd of best base at the position | –
ATTACCTAACC | 45.8 Kd / Kd of best base at the position | –
ATTACGTAGCC | 1020 Kd / Kd of best base at the position | –
ATTACGTAATC | 1.58 Kd / Kd of best base at the position | –
ATTACGTTACC | 518 Kd / Kd of best base at the position | –
AATACGTAACC | 113 Kd / Kd of best base at the position | –
TTTACGTAACC | 6.92 Kd / Kd of best base at the position | –
ATTGCGTAACC | 3.54 Kd / Kd of best base at the position | –
ATTACGTAACA | 2.19 Kd / Kd of best base at the position | –
ATCACGTAACC | 40.1 Kd / Kd of best base at the position | –
